Source: PubChem (National Center for Advancing Translational Sciences (NCATS))
This is a sample that favours compounds with a hit; in the whole collection about 8.8% have one here.
IL1B secr inh = inflammasome signaling inhibition, IL-1 beta readout; THP-1 LPS/ATP IL-1B secretion, AlphaLISA, 16 h; active compounds read low; activity change, % at 57.5 µM; 4.7% of 360,000 active; AID 743279; in the data active means activity change below about -50%; inconclusive means mostly about -30% to -49%
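Secreted IL-1B measured by AlphaLISA bead assay after 16 h compound exposure of THP-1 cells; compounds (final up to 57.5 uM) added 1 h before LPS (250 ng/mL) and ATP (1.25 mM) stimulation; lower signal means less secretion.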
KB-3-1 cytotox = KB-3-1 parental cell cytotoxicity | KB-3-1 viability, CellTiter-Glo ATP luminescence, 72 h | Potency, µM (series often up to 46.1 µM), most hits filed as cytotoxic | 1.4% of 400,000 active | AID 1347075; further: potency means the concentration at half of the fitted maximal effect; nearly all actives have a fitted effect of over 60% in size
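72 h, 37 °C compound treatment of KB-3-1 parental cells; CellTiter-Glo added, 10 min, luminescence read. Data corrected against DMSO-only plates and normalized before curve fitting.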
HT1080NT lethal = kills 2HG-producing HT-1080-NT fibrosarcoma cells | Potency, µM (series often up to 46.1 µM), without a hit: at the top dose activity, negative = less viability, hits mostly cytotoxic | HT-1080-NT fibrosarcoma viability, CellTiter-Glo ATP luminescence, 48 h | 1.6% of 360,000 active;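 further: NT is the 2HG producing partner of a matched IDH1 knockdown line; potency means the concentration at half of the fitted maximal effect; 0% = DMSO-treated cells and -100% = media-only wells without cells; nearly all actives have a fitted effect of over 55% in size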
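Viability of the 2HG-overproducing fibrosarcoma line after 48 hours of compound exposure at 37 degrees C was determined by luminescence with CellTiter-Glo, and concentration-effect curves were then fitted and categorized.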
HT1080 IDH1KD tx = toxicity to HT-1080 IDH1 knockdown cells (counter line); 2% of 360,000 active; Potency, µM (highest dose often 46.1 µM), for inactives: top-dose activity, negative = toxicity, hits mostly cytotoxic; HT-1080 IDH1 knockdown viability, ATP luminescence, 48 h;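 further: potency means the concentration at half of the fitted maximal effect; 0% = DMSO wells and -100% = cell-free medium wells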
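Knockdown cells (IDH1KD HT-1080) received compounds 2 h after plating at 750 cells/well and were kept 48 h at 37 °C in 5% FBS RPMI. A CellTiter-Glo luminescence read gave % activity for curve fitting.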
KB-V1 cytotox = kills drug-selected multidrug resistant KB-V1 cells | KB-V1 MDR cells viability, CellTiter-Glo, 72 h | Potency, µM (top dose mostly 46.1 µM), most hits filed as cytotoxic | 3.4% of 400,000 active | AID 1347076; further: potency means the concentration at half of the fitted maximal effect; nearly all actives have a fitted effect of over 60% in size
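Drug-selected KB-V1 cells, grown in DMEM lacking phenol red with 10% FBS, receive compound titrations; after three days at 37 degrees C, surviving cell ATP is quantified by CellTiter-Glo luminescence and responses normalized and curve-fitted.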
Active calls of the source: *; i = inactive; u = inconclusive; x = no result given. Unless noted, the call rests on the fitted dose curve; in most records, active means well fitted curve in the direction sought with a large enough effect; inconclusive means small, poorly fitted or top-dose-only effect, or another doubt; inactive means no such curve, though single readings can be large; an effect the other way counts as inactive or inconclusive. Unless noted, on the % scale 0 is the no-effect control and ±100 the full control effect.

SMILES	IL1B secr inh	KB-3-1 cytotox	HT1080NT lethal	HT1080 IDH1KD tx	KB-V1 cytotox
Cc1ccc(/C=C/C(=O)NC2CCCCCCC2)o1	-103.9*	i	-2.3%	u	i
CN1CCN(S(=O)(=O)c2ccc(Sc3nnnn3-c3ccccc3)c([N+](=O)[O-])c2)CC1	-74.0*	u	-5.7%	-7.5%	u
Cc1ccc(S(=O)(=O)Nc2ccc3c(c2)OCCO3)cc1	-7.6	u	-7.7%	-19.5%	23.1µM*
COc1ccccc1-c1cc(C(F)(F)F)nc(S(C)(=O)=O)n1	-109.0*	u	u	18.4µM*	u
CCOc1cc(CNC2CCCC2)ccc1OCc1ccccc1Cl	-88.5*	u	12.1%	-15.5%	20.6µM*
COc1cccc(CNS(=O)(=O)c2ccc3c(c2)CC(C)N3C(=O)C2CC2)c1 (stereo not drawn)	2.0	i	u	-20.7%	u
COC1=CC(=O)[C@@]2([C@@H]1O)[C@@H](Cl)C[C@]13C(OC)=C(OC)C(=O)C[C@]21CCN3C	23.3	i	20.1%	10.7%	i
O=C(Nc1ccccc1)Nc1cc(Cl)cc(Cl)c1	-82.5*	u	16.4µM*	14.6µM*	u
CN(C)CCN(C(=O)c1ccccc1Cl)c1nc2c(Cl)cccc2s1	-68.7*	i	-4.8%	0.0%	23.1µM*
O=C(NCC1COc2ccccc2O1)c1ccccc1 (stereo not drawn)	-9.7	i	-2.1%	-5.8%	u
COc1ccc(C(=O)c2c(N)c(-c3nc(-c4ccc(OC)cc4)cs3)c3ccccn23)cc1	x	i	x	x	i
CN(c1ccccc1)c1ccc(/C=C/[N+](=O)[O-])cc1	-107.4*	u	5.17µM*	5.8µM*	i
Cc1ccc([C@H]2C[C@H](n3cc(-c4ccc(F)cc4)nn3)[C@@H](O)CN2C(=O)c2cccs2)cc1	-51.5*	i	11.9%	11.5%	i
COC(=O)C1=C(O)C(C(=O)OC)C(c2ccc(C)cc2)C(C#N)(C#N)C1c1ccc(C)cc1 (stereo not drawn)	-5.2	7.31µM*	-24.3%	-25.9%	u
CCOC(=O)[C@]12CCCC=C1N(Cc1ccc(Cl)cc1Cl)C(=O)[C@H](CC(=O)NCCCCc1ccccc1)C2	0.0	u	u	u	u
CN(C)CCCn1c(SCC(=O)Nc2nc(-c3cccc(Br)c3)cs2)nc2ccccc2c1=O	-89.8*	u	20.6µM*	16.4µM*	u
CCOC(=O)C1CCN(C(=O)CN(C)S(=O)(=O)c2cc(C)ccc2OC)CC1	-7.3	i	11.1%	-16.2%	23.1µM*
CCc1cccc(NC(=O)CN2Cc3ccccc3C2=O)c1	x	i	x	x	i
O=C(CN1CCN(Cc2ccccc2)CC1)N1CCCc2c1c(=O)oc1ccc(O)cc21	35.8	u	u	u	14.6µM*
Cc1cccc(N2C(=O)CC(Sc3nc(C)c4c(n3)CCCC4)C2=O)c1 (stereo not drawn)	5.5	i	7.08µM*	10µM*	16.4µM*
C[C@@H]1CN(C(=O)c2nc3ccc(Cl)cn3c2CN2CCc3sccc3C2)C[C@H](C)O1	38.8	u	1.2%	11.6%	u
